ERb coact inh: ER-beta (human) coactivator binding inhibition. TR-FRET ER-beta LBD / SRC1-Cy5 peptide binding; receptor agonist-loaded with 1 µM estradiol. Q92731. inhibition, % at 25.6 µM. 86,000 compounds, 1.3% hits;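 active = compounds whose percent inhibition of the receptor-coactivator binding signal exceeds about 50% in the single-dose screen, limit read from the data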;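 also: 0% = receptor plus peptide wells without compound and 100% = peptide-only wells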
Smad3 inh: inhibitors of human Smad3 transcription factor binding; 88,000 compounds, 0.29% hits; P84022; AID 630; inhibition, % at 25 µM; TR-FRET Smad3/Dy647-FoxH1 peptide binding, europium anti-His;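 active = compounds that reduce the energy-transfer binding signal between the protein and its labelled peptide by more than half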;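 also: 0% = Smad3 plus labelled peptide maximal FRET and 100% = peptide-only background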
Target sequence (P84022 whole entry, looked up): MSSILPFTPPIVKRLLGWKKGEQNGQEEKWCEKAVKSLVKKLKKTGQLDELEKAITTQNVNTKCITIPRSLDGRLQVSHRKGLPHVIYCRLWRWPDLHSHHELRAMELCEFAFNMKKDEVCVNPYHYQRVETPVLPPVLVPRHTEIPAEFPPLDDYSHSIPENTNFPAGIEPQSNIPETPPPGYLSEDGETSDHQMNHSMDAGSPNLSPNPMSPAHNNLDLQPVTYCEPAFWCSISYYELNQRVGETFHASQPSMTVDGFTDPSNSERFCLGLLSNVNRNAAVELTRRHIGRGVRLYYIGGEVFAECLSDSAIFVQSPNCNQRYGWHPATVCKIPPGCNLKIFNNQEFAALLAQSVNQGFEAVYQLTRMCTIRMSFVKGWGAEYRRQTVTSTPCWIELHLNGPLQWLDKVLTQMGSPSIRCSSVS
ERa coact inh: ER-alpha (human) coactivator binding inhibition; TR-FRET ER-alpha LBD / SRC-1 peptide, estradiol-bound; inhibition, % at 25.6 µM; 86,000 compounds, 1.7% hits; P03372; in the data active = inhibition above about 50%;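 also: 0% = receptor plus peptide control and 100% = peptide only without receptor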
ERa coact pot: enhances coactivator binding to human estrogen receptor alpha; TR-FRET ERalpha-LBD/SRC-Cy5 coactivator binding, 2 h; 100 = basal binding, no effect; P03372; 86,000 compounds, 1.3% hits; AID 639; coactivator binding (% of control), % at 25.6 µM; in the data active = activity above about 200%;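 also: binding measured in presence of low estradiol as agonist stimulus; 0% = peptide alone without receptor and 100% = receptor with peptide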
* hit, by the source's call; [ ] = another dose, or the depositor's remark. An excerpt weighted towards active compounds, which were near 3.7% of everything screened.

What do the screens show for `Cc1sc2ncnc(Sc3nnnn3-c3ccccc3)c2c1C`?
ERb coact inh: 9; Smad3 inh: -5; ERa coact inh: 18; ERa coact pot: 202*[fluorescence artefact?]

How did Cc1cc(C)nc(NC(=O)CSc2nn(C)c(=S)s2)n1 do in these assays?
ERb coact inh: 33; Smad3 inh: 8; ERa coact inh: 65*; ERa coact pot: 47

How did O=C1c2ccccc2C(=O)c2c(NC(=O)c3ccc4c5c(ncnc35)-c3ccccc3C4=O)cccc21 do in these assays?
Smad3 inh: 13

Results for Cc1nnc2sc(-c3ccc(NC(=O)c4ccc(-c5ccc(Cl)cc5Cl)o4)cc3)nn12 ?
ERb coact inh: 49; Smad3 inh: -185; ERa coact inh: 70*; ERa coact pot: 110

How did CCc1ccccc1NS(=O)(=O)c1ccc2[nH]cc(C(=O)NCc3ccco3)c(=O)c2c1 do in these assays?
ERb coact inh: 39; Smad3 inh: 11; ERa coact inh: 38; ERa coact pot: 277*[fluorescence artefact?]

Results for O[C@H](C[C@@H]1CCCCN1)c1ccc2c(c1)oc1ccccc12 ?
Smad3 inh: 3

What do the screens show for `CC(=O)Nc1nc2ncc(C=O)nc2c(=O)[nH]1`?
Smad3 inh: -10

What do the screens show for `Cc1cc2c(=O)[nH]c(N)nc2nc1C`?
Smad3 inh: -25

Results for CN(C)CCN(c1ccccn1)c1ccccn1 ?
Smad3 inh: 17

How did O=S(=O)(NC1CCCC1)c1ccc(S(=O)(=O)NC2CCCC2)cc1 do in these assays?
ERb coact inh: -4; Smad3 inh: -1; ERa coact inh: -2; ERa coact pot: 107

What do the screens show for `Cn1c(=O)oc2cc(S(=O)(=O)N3CCCC(C(=O)NC4CCCc5ccccc54)C3)ccc21` (stereo unspecified)?
ERb coact inh: 51*[fluorescence artefact?]; Smad3 inh: -1; ERa coact inh: 16; ERa coact pot: 80

What do the screens show for `Cc1nc2c(Br)c3nc(C(F)(F)F)[nH]c3c(Br)c2[nH]1`?
ERb coact inh: 74*[fluorescence artefact?]; Smad3 inh: 3; ERa coact inh: 38; ERa coact pot: 68

What do the screens show for `O=S(=O)(Nc1ccc(S(=O)(=O)N2CCCCC2)cc1)c1cccs1`?
ERb coact inh: -8; Smad3 inh: 7; ERa coact inh: -5; ERa coact pot: 105

Results for c1cc2c(cc1C(N1CCNCC1)N1CCNCC1)OCO2 ?
Smad3 inh: -12

How did Cc1nn(-c2ccccc2)c(C)c1C(=O)OC/C(O)=C(\C#N)c1nc2ccccc2[nH]1 do in these assays?
ERb coact inh: 23; Smad3 inh: 1; ERa coact inh: 56*[fluorescence artefact?]; ERa coact pot: 60

Results for O=C(NCCc1ccccc1)c1cc2ncc(Br)cn2n1 ?
ERb coact inh: 77*[fluorescence artefact?]; Smad3 inh: 19; ERa coact inh: 77*[fluorescence artefact?]; ERa coact pot: 41

Results for Cc1cc(NC(=O)c2cccc(C(=O)Nc3cc(C)on3)n2)no1 ?
ERb coact inh: 11; Smad3 inh: 35; ERa coact inh: 16; ERa coact pot: 292*

What do the screens show for `CCc1nc(N2CCN(C(=O)c3ccco3)CC2)c2oc3ccccc3c2n1`?
ERb coact inh: 1; Smad3 inh: 2; ERa coact inh: 2; ERa coact pot: 93

What do the screens show for `CCN1C(=O)c2ccc(C(=O)Nc3nccs3)cc2C1=O`?
ERb coact inh: -2; Smad3 inh: 7; ERa coact inh: 11; ERa coact pot: 109

Results for Cc1cc(C)n(CCc2nc3c4ccccc4nc(SCc4ccc(C#N)cc4)n3n2)n1 ?
ERb coact inh: 33; Smad3 inh: -7; ERa coact inh: 59*[fluorescence artefact?]; ERa coact pot: 95

What do the screens show for `CCc1ccccc1NC(=O)CSc1nc2c(c(-c3ccco3)c1C#N)CCCC2`?
ERb coact inh: 11; Smad3 inh: -14; ERa coact inh: 10; ERa coact pot: 301*[fluorescence artefact?]

What do the screens show for `C/C=C(/C(=C/C)c1ccc(O)cc1)c1ccc(O)cc1`?
ERb coact inh: 15; Smad3 inh: 3; ERa coact inh: 10; ERa coact pot: 741*

What do the screens show for `C/C(N)=C(/C#N)C(=O)CSc1nnc(Nc2ccccc2C)s1`?
ERb coact inh: 65*; Smad3 inh: -7; ERa coact inh: 51*[fluorescence artefact?]; ERa coact pot: 42

How did COCCn1c(SCC(=O)Nc2ccc(NC(=O)c3ccco3)c(OC)c2)nc2ccccc2c1=O do in these assays?
ERb coact inh: 25; Smad3 inh: -10; ERa coact inh: 29; ERa coact pot: 160

How did Cc1cc(S(=O)(=O)Nc2ccc(F)cc2)c(C)s1 do in these assays?
ERb coact inh: -1; Smad3 inh: 0; ERa coact inh: 2; ERa coact pot: 108

Results for CCCOc1ccc(N)cc1N ?
ERb coact inh: 99*[fluorescence artefact?]; Smad3 inh: 9; ERa coact inh: 99*[fluorescence artefact?]; ERa coact pot: -3

How did CCN=C1SC(CC(=O)NC(C)C)C(=O)N1CC (stereo unspecified) do in these assays?
ERb coact inh: -26; Smad3 inh: -3; ERa coact inh: 3; ERa coact pot: 853*[fluorescence artefact?]

What do the screens show for `Cc1cccc(N(CC(=O)NCCC2=CCCCC2)S(C)(=O)=O)c1C`?
ERb coact inh: -5; Smad3 inh: -8; ERa coact inh: -8; ERa coact pot: 102

What do the screens show for `CCOc1ccc2nc(COC(=O)c3ccco3)c(C(C)=O)[n+]([O-])c2c1`?
ERb coact inh: 22; Smad3 inh: 10; ERa coact inh: 17; ERa coact pot: 66

What do the screens show for `CC(C)(C)C(=O)CNS(=O)(=O)c1ccc(S(=O)(=O)NC2CCCC2)cc1`?
ERb coact inh: 2; Smad3 inh: 10; ERa coact inh: 6; ERa coact pot: 284*[fluorescence artefact?]

What do the screens show for `Cc1cc(-c2nc3cccnc3s2)ccc1NS(=O)(=O)c1ccc2c(c1)OCCO2`?
ERb coact inh: 16; Smad3 inh: 3; ERa coact inh: 10; ERa coact pot: 204*[fluorescence artefact?]

Results for CC12CC3CC(C)(C1)CC(C(=O)Nc1nn[nH]n1)(C3)C2 ?
ERb coact inh: -6; Smad3 inh: -3; ERa coact inh: -4; ERa coact pot: 226*

Results for CCSc1nc2c(cnn2-c2ccc(C)c(C)c2)c(=O)[nH]1 ?
ERb coact inh: 65*[fluorescence artefact?]; Smad3 inh: 17; ERa coact inh: 70*[fluorescence artefact?]; ERa coact pot: 239*[fluorescence artefact?]

How did CCc1ccccc1NC(=O)c1cc2ncc(Br)cn2n1 do in these assays?
ERb coact inh: 54*; Smad3 inh: 13; ERa coact inh: 60*[fluorescence artefact?]; ERa coact pot: 81

What do the screens show for `C=C(C)COc1ccc(-c2nc(N)nc(C)c2Oc2ccccc2OC)c(O)c1`?
ERb coact inh: 59*[fluorescence artefact?]; Smad3 inh: 13; ERa coact inh: 29; ERa coact pot: 286*[fluorescence artefact?]

How did Cc1ccc(NC2c3ccccc3C(=O)N2CCN2CCOCC2)cc1 (stereo unspecified) do in these assays?
ERb coact inh: -9; Smad3 inh: 2; ERa coact inh: 1; ERa coact pot: 99

Results for O=C1[C@@H]2[C@H](C(=O)N1CN1CCSCC1)[C@H]1[C@@H]3C=C[C@@H]([C@@H]4C(=O)N(CN5CCSCC5)C(=O)[C@@H]34)[C@@H]21 ?
Smad3 inh: -3

Results for Cc1ccc(C)c(OCC(=O)Nc2nonc2NC(=O)COc2cc(C)ccc2C)c1 ?
ERb coact inh: 22; Smad3 inh: -1; ERa coact inh: 63*[fluorescence artefact?]; ERa coact pot: 64
